Source: PubChem
Jurkat NFkB inh: inhibitors of induced NF-kB luciferase reporter, primary screen, TCR NF-kB activation inhibitor project, cell-based, luminescence, uHTS; Jurkat, PMA/ionomycin-induced NF-kB luciferase reporter; inhibition, % at 4 µM; 0.53% of 330,000 active; in the data active means inhibition above about 50%
Gli-Sufu block: Gli-Sufu pathway antagonists, primary screen, luciferase luminescence, Sufu-KO-LIGHT cells, uHTS | Sufu-KO-LIGHT fibroblasts, Gli luciferase reporter luminescence | inhibition, % at 5 µM | 0.74% of 340,000 active | AID 588413, 2011;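 active means inhibition above about 55%, limit read from the data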
Beta apoptosis: inhibitors of cytokine-induced beta cell apoptosis, primary screen, luminescence; AID 435005, 2010; protection from apoptosis, % (test concentration not listed); 0.8% of 300,000 active; INS-1E cytokine-induced death, ATP luminescence, 48 h; percent of positive-control rescue, neutral wells zero;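 active means Every replicate reaches about 75%, or at least half do and their mean reaches it too, limit read from the data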;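 further: higher means more ATP so stronger rescue from cytokine killing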
697 NFkB inh: inhibitors of PMA/ionomycin-induced NF-kB reporter, 697 cells, primary screen, B-cell NF-kB inhibitor project, cell-based, luminescence, uHTS. 697 B-cell NF-kB luciferase reporter, 16 h. inhibition, % at 4 µM. 0.33% of 330,000 active; in the data active means inhibition above about 35%
Gli-Sufu confirm: Gli-SUFU pathway antagonists, confirmation, single concentration, luciferase luminescence, Sufu-KO-LIGHT cells; shares compounds with Gli-Sufu block; Gli luciferase reporter; AID 602428, 2012; inhibition, % at 5 µM; 40% of 2,500 active;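 active means mean inhibition at 5 µM reaching about 45%, limit read from the data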
Gli cytotox: cytotoxicity in Sufu-KO-LIGHT cells, confirmation, cytotoxicity control for Gli-SUFU antagonist project, cell-based, ATP luminescence, single concentration | shares compounds with Gli-Sufu block | cytotoxicity, % at 5 µM | 32% of 2,500 active;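 active means mean cytotoxicity at 5 µM above about 25%, limit read from the data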;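 further: cells exposed to compound overnight for roughly 16 to 18 hours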
Wnt3a cs: Wnt3a reporter signal inhibition, confirmation, counter-screen for Gli-SUFU antagonist project, Wnt-LIGHT cells, luminescence, single concentration; shares compounds with Gli-Sufu block; Wnt3a-driven luciferase reporter; 20% of 2,500 active; inhibition, % at 6.25 µM;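 active means mean inhibition above about 25%, limit read from the data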
Of the large screens only hits and unclear results are named; the others gave an inactive call (follow-up assays come after a bar, where shown). Shown are actives, neighbours in structure and some others; about 1.8% of the full set was active somewhere.

Cc1ccccc1Cn1cc(NC(=O)c2cc(-c3cccs3)on2)cn1	none
Cc1nnc(SCCN2CCOCC2)c2nn(-c3ccccc3F)c(C)c12	none (no result: Jurkat NFkB inh, Beta apoptosis, 697 NFkB inh)
CC(=O)N(C1=C(N2CCOCC2)C(=O)c2ccccc2C1=O)c1ccc(C(=O)O)cc1	none
NC(=O)c1ccc(N2CCCCC2)c(N2C(=O)C3CC=CCC3C2=O)c1 (stereo not drawn)	none | Gli-Sufu confirm inactive | Gli cytotox inactive | Wnt3a cs inactive
CC(Sc1n[nH]c(N)n1)C(=O)Nc1ccc(Cl)cn1 (stereo not drawn)	none
COc1cc(C(=O)N2CCN(c3ncnc4sc(C)c(C)c34)CC2)cc(OC)c1OC	Gli-Sufu block 57 | Gli-Sufu confirm 54 | Gli cytotox 31 | Wnt3a cs inactive
CCCCn1c(SCc2c(C)noc2C)nc2cc(S(N)(=O)=O)ccc21	none | Gli-Sufu confirm 62 | Gli cytotox inactive | Wnt3a cs inactive
CC(C)Oc1ccc(CCNC(=O)C2CCC(=O)N(Cc3cccc(F)c3)C2)cc1 (stereo not drawn)	Gli-Sufu block 57 | Gli-Sufu confirm inactive | Gli cytotox inactive | Wnt3a cs inactive
COc1ccc(OCCC(=O)NCCN2CCOCC2)cc1	none | Gli-Sufu confirm inactive | Gli cytotox inactive | Wnt3a cs inactive
CCSc1nnc(NC(=O)[C@@H](NC(=O)c2ccccc2F)C(C)C)s1	none
CC(=O)Nc1ccc(S(=O)(=O)N2CCC(C(N)=O)(N3CCCCC3)CC2)cc1	Gli-Sufu block 55 | Gli-Sufu confirm inactive | Gli cytotox inactive | Wnt3a cs inactive
COCCNc1cc(C)nc2cc(-c3ccc(C)cc3)nn12	none
COc1ccc(S(=O)(=O)Nc2ccc(NC(C)=O)cc2)cc1	none
COc1ccc(CNCCc2ccc(Cl)cc2)cc1OCc1ccccc1	none | Gli-Sufu confirm inactive | Gli cytotox inactive | Wnt3a cs inactive
Cn1c(SCC(=O)NCc2ccc(F)cc2)ncc(C(=O)Nc2ccccc2)c1=O	none | Gli-Sufu confirm inactive | Gli cytotox inactive | Wnt3a cs inactive
CCN(CC(=O)NCc1cccs1)C(=O)/C=C/c1cc(Br)ccc1OC(F)F	none | Gli-Sufu confirm inactive | Gli cytotox inactive | Wnt3a cs inactive
Cc1ccccc1NC(=O)c1onc2c1CCCC2	Gli-Sufu block 56 | Gli-Sufu confirm inactive | Gli cytotox inactive | Wnt3a cs inactive
COc1cc(CN2CCN(Cc3cn(C)c4ccccc34)CC2CCO)cc(OC)c1 (stereo not drawn)	none (no result: Beta apoptosis)
N#Cc1c(-c2cccc(Br)c2)cc(-c2cccnc2)nc1N	none | Gli-Sufu confirm inactive | Gli cytotox inactive | Wnt3a cs inactive
COc1ccc(CCNC(=O)CCNC(=O)c2ccco2)cc1	Gli-Sufu block 72 | Gli-Sufu confirm inactive | Gli cytotox 28 | Wnt3a cs inactive
N#CCc1ccc(NC(=O)c2ccc(CN3CCc4ccccc4C3)cc2)cc1	none
O=C(NC(=S)Nc1ccc(CN2CCOCC2)cc1)c1ccc([N+](=O)[O-])cc1Cl	none
COc1ccc([C@H]2CC(=O)C=C(c3ccnc4ccc(Cl)cc34)C2)cc1	Gli-Sufu block 74, Beta apoptosis 89 | Gli-Sufu confirm 68 | Gli cytotox inactive | Wnt3a cs 38
Brc1cccc(OCCCN2CCCCCC2)c1	none
CCCCCC(=O)N/N=C/c1ccc([N+](=O)[O-])o1	none
O=[N+]([O-])c1ccc(/C=C/c2ccc3cccc(O)c3n2)cc1	none
CC(=O)OCC(=O)[C@H]1CC[C@H]2[C@@H]3CC=C4C[C@@H](O)CC[C@]4(C)[C@H]3CC[C@]12C	none (no result: Beta apoptosis)
CCNc1nc(CN2CCCCC2)nc2scc(-c3ccccc3)c12	Gli-Sufu block 69 | Gli-Sufu confirm 56 | Gli cytotox inactive | Wnt3a cs inactive
CC1CCC(C(C)C)C(OCC(O)CN2CCCC(C)C2)C1 (stereo not drawn)	none
CCCCOCCCNc1ncnc2c1[nH]c1ccccc12	Gli-Sufu block 81, Beta apoptosis 114 | Gli-Sufu confirm 82 | Gli cytotox 27 | Wnt3a cs inactive
CS(=O)(=O)Cc1ccc(C(=O)NCC2(N3CCCCC3)CCCCC2)cc1	none | Gli-Sufu confirm inactive | Gli cytotox inactive | Wnt3a cs inactive
O=C(Cn1nc(C(=O)O)c2ccccc2c1=O)Nc1ccccc1C(F)(F)F	Gli-Sufu block 78.5 | Gli-Sufu confirm inactive | Gli cytotox inactive | Wnt3a cs inactive
Cc1cccc(C(=O)Nc2ccc(O)c3c(=O)cc(-c4ccccc4Cl)oc23)c1	none
CCC(C)c1ccc(NC(=S)NCc2cccnc2)cc1 (stereo not drawn)	none
CC(O)[C@H]1CN=C(N)N1CCCCC1CCCCC1 (stereo partly drawn)	none
CC(NC(=O)c1cc2c(=O)n3ccccc3nc2n(CC2CCCO2)c1=N)c1ccccc1 (stereo not drawn)	Gli-Sufu block 59 | Gli-Sufu confirm inactive | Gli cytotox inactive | Wnt3a cs inactive
COc1ccc(/C=N/NC(=O)C(=O)N2CCN(c3ccccc3OC)CC2)cc1	none
CCCCN1C2=NCCCN2c2cc(C)c(C)cc21	Gli-Sufu block 64 | Gli-Sufu confirm 67 | Gli cytotox 39 | Wnt3a cs 29
CCc1ccc(C(CNC(=O)c2ccc3c(=O)n(-c4ccccc4F)c(=S)[nH]c3c2)N(C)C)cc1 (stereo not drawn)	Gli-Sufu block 59 | Gli-Sufu confirm inactive | Gli cytotox inactive | Wnt3a cs inactive
Cc1cccc(-c2nc(CSCC(=O)NCc3cccs3)c(C)o2)c1	Gli-Sufu block 55 | Gli-Sufu confirm inactive | Gli cytotox inactive | Wnt3a cs inactive
O=C(CCNC(=O)N1CC(=O)Nc2ccccc21)NCCc1cccc(F)c1	none (no result: Beta apoptosis) | Gli-Sufu confirm inactive | Gli cytotox inactive | Wnt3a cs inactive
CC(C)(C)OC(=O)NCCCCCNC(=O)c1nc[nH]c1C(=O)NCCCCCNC(=O)OC(C)(C)C	Gli-Sufu block 55 | Gli-Sufu confirm inactive | Gli cytotox inactive | Wnt3a cs inactive
Cc1oc(-c2cccc(Cl)c2)nc1CN1CCC(C(=O)N2CCN(c3ccccc3F)CC2)CC1	Gli-Sufu block 84 | Gli-Sufu confirm inactive | Gli cytotox inactive | Wnt3a cs inactive
COc1cc(OC)cc(C(=O)OCC(=O)c2ccc(S(=O)(=O)N3CCCCC3)cc2)c1	Gli-Sufu block 95.8 | Gli-Sufu confirm inactive | Gli cytotox inactive | Wnt3a cs inactive
NS(=O)(=O)c1ccc(CCNCc2cc(Br)ccc2OCc2ccccc2)cc1	Gli-Sufu block 55 | Gli-Sufu confirm inactive | Gli cytotox inactive | Wnt3a cs inactive
COc1cc2c(cc1OC)C(c1ccccc1N)=NCC2	none
CCC(C)[C@H]1CN=C(N)N1CC1CCCCC1 (stereo partly drawn)	Gli-Sufu block 65 | Gli-Sufu confirm 68 | Gli cytotox 26 | Wnt3a cs 29
